Only some compounds are listed: those with a hit (about 3.2% of all), similar ones and a draw of the others.
p47phox inh: p47phox/p22phox peptide binding inhibitors, primary screen, biochemical, uHTS, NADPH oxidase regulatory subunit; 220,000 compounds, 0.53% hits; Neutrophil cytosol factor 1 (Homo sapiens), P14598; AID 1274, 2008; fluorescence polarization, 2 h; inhibition, % at 24.7 µM;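 active means inhibition above about 30%, limit read from the data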
Target sequence (P14598 whole entry, looked up): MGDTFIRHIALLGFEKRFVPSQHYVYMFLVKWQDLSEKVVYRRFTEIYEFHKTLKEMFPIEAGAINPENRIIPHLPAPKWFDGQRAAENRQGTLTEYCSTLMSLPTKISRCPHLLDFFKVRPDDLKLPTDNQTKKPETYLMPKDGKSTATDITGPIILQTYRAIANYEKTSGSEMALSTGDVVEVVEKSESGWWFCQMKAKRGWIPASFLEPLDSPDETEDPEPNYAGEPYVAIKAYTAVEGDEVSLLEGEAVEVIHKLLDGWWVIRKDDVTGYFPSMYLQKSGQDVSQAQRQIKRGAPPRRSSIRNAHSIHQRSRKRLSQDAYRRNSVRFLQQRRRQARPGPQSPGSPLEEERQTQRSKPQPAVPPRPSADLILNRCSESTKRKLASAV
Mcl-1 Bim block: inhibitors of Bim peptide binding to Mcl-1, primary screen, biochemical, bead-based flow cytometry, multiplex; Induced myeloid leukemia cell differentiation protein Mcl-1 (Homo sapiens), Q07820; Bim peptide-Mcl-1 binding; inhibition, % at 10 µM; 190,000 compounds, 0.1% hits; in the data active means inhibition above about 40%
Mcl1 Noxa PPI: Mcl-1/Noxa binding inhibitors, primary screen, biochemical, TR-FRET, 1536-well; Induced myeloid leukemia cell differentiation protein Mcl-1 (Homo sapiens), Q07820; TR-FRET Mcl-1/Noxa peptide binding, 2 h; inhibition, % at 21.7 µM; 220,000 compounds, 1.5% hits;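 active means compounds that cut the protein-peptide binding signal by more than 50% relative to plate controls in a single-dose test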;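 further: His-tagged Mcl-1 with rhodamine Noxa BH3 peptide and terbium anti-His antibody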
Mcl1 Bid PPI: Mcl-1/Bid binding inhibitors, primary screen, biochemical, TR-FRET, 1536-well; Induced myeloid leukemia cell differentiation protein Mcl-1 (Homo sapiens), Q07820; TR-FRET Mcl-1/Bid-Dy647 peptide binding; inhibition, % at 21.7 µM; 220,000 compounds, 0.97% hits;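 active means compounds that cut the binding signal by more than half at the single screening dose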;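 further: His-tagged Mcl-1 with europium anti-His antibody binding Bid BH3 peptide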
14-3-3 Bad inh: inhibitors of 14-3-3 zeta/Bad binding, primary screen, biochemical, TR-FRET, bovine 14-3-3 zeta | TR-FRET 14-3-3zeta/Dy647-pBad peptide displacement, 1 h | inhibition, % at 21.7 µM | 220,000 compounds, 0.71% hits | AID 781, 2007;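 active means inhibition above about 70%, limit read from the data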
Target sequence (P63103 whole entry, looked up): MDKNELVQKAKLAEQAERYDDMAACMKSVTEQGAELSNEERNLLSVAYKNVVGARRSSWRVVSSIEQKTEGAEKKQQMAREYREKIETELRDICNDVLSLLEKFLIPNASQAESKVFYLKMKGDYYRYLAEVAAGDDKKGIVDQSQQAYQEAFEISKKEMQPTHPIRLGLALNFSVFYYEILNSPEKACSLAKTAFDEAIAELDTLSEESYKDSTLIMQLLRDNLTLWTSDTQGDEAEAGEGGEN
Each line names hits and unclear results; the compound was inactive in the other large screens; [ ] = another dose, or the depositor's remark.

Cc1[nH]c2ccccc2c1C(=O)COC(=O)c1ccc2c(=O)n3c(nc2c1)CCC3	none
Cc1ccccc1NC(=O)/C=C/c1ccc([N+](=O)[O-])s1	Mcl1 Bid PPI 52
COCCN(C(=O)Cc1cccs1)c1nnc(-c2cccnc2)s1	none
C/C(CC(=O)NC1CCCC1)=N\NC(=O)C1CCCCC1	14-3-3 Bad inh 97.0
Cn1cc(-c2ccno2)c(C(=O)O)n1	none
CN(C)S(=O)(=O)c1ccc(C(=O)NCc2nnc(SCC(=O)Nc3ccc(F)cc3)n2-c2ccc(F)cc2)cc1	none
COc1ccc(/C=C2/C(=O)N(c3nc4ccccc4s3)N=C2CSc2ccc(Cl)cc2)cc1	Mcl1 Noxa PPI 91, Mcl1 Bid PPI 51
CCc1cc(C(=O)N=Nc2c(O)[nH]c3ccc([N+](=O)[O-])cc23)c2ccccc2n1	Mcl1 Noxa PPI 92
COc1ccc(OC)c(-c2cc(C(=O)Nc3ccc(F)cc3F)no2)c1	14-3-3 Bad inh 88
COc1ccc(Br)cc1CN1CCCC(C(=O)N2CCCCC2)C1 (centres undefined)	14-3-3 Bad inh 73
Nc1ccc(Nc2ccccc2)c(Cl)c1	none
O=C(NC(=S)Nc1ccc2c(c1)C(=O)c1ccccc1C2=O)c1ccc(F)cc1	Mcl1 Noxa PPI 51.1
COc1ccc(OCCn2c(C)c(/C=N/n3cnnc3)c3ccccc32)cc1	none
COc1cc(N2C(=O)C=CC2=O)c(OC)cc1Cl	Mcl1 Noxa PPI 58.7 (no result: Mcl-1 Bim block)
COc1ccccc1-c1nnc(SCC(=O)Nc2ccc(S(N)(=O)=O)cc2)n1C	none
COc1ccc(C(=O)/C=C/Nc2ccc(S(=O)(=O)Nc3onc(C)c3C)cc2)cc1	none
COc1ccccc1/C=N/NC(=O)c1ccc(NC(=O)c2cccc([N+](=O)[O-])c2)cc1	none
O=C(O)CC12CSc3[nH]c(=O)sc3C1c1ccccc1OC2=O (centres undefined)	Mcl1 Bid PPI 66
O=C(CCNC(=O)c1ccccc1Cl)Nc1cc(C(F)(F)F)ccc1Cl	none
Cc1ccccc1NC1=C/C(=N\S(=O)(=O)c2cccs2)c2ccccc2C1=O	none
CC(C)c1ccc(NC2=NCC(=O)N2Cc2cccs2)cc1	none
O=C(CN1CCN(c2ccccc2O)CC1)Nc1cccnc1Cl	none
COc1ccc(CNC(=O)COC(=O)c2cc(-c3ccco3)nc3ccccc23)cc1	Mcl1 Noxa PPI 89
CCC(C)(C)n1nnnc1C(c1cccc(C#N)c1)N1CCN(c2cccc(C)c2C)CC1 (centres undefined)	Mcl1 Noxa PPI 70.4
COc1cccc(C(=O)Nc2ccc3c(c2)C(=O)c2ccccc2C3=O)c1	Mcl1 Noxa PPI 75.4, Mcl1 Bid PPI 73.5
CN(C)C(=S)SCCn1c(N)nc(N(C)C)nc1=O	none (no result: Mcl-1 Bim block)
Cc1cc2oc(C(=O)Nc3ccc(S(=O)(=O)N4CCCC(C)C4)cc3)cc(=O)c2cc1Cl (centres undefined)	none
Cc1nc2sccn2c1-c1nc(-c2cc3ccccc3o2)cs1	Mcl1 Noxa PPI 54
Nc1nn2c(-c3ccccc3)cc(=O)[nH]c2c1N=Nc1ccc(O)cc1	Mcl1 Bid PPI 80
Cc1ccc(N=Nc2ccc(O)c3ncccc23)cc1C	none
Cc1ccsc1C(=O)Nc1n[nH]c(C(F)(F)F)n1	none (no result: Mcl-1 Bim block)
C/C(CC(=O)NC1CCCCCC1)=N\NC(=O)c1cnccn1	none
Nc1nnc(CSCc2cccc(Br)c2)s1	none
O=C(NCc1cccnc1)/C(=C\c1ccc(-c2ccc(Br)cc2)o1)S(=O)(=O)c1ccccc1	Mcl1 Bid PPI 52
CCOC(=O)c1ccccc1NC(=O)c1ccc(F)cc1	none
Cc1nc(CSc2nc3[nH]ncc3c(=O)n2-c2ccccc2)cs1	Mcl1 Bid PPI 83.6
CCCCCOc1ccc(/C=c2\sc3nc(=O)c(-c4ccccc4)nn3c2=O)cc1OC	none
Nc1nc(Cl)cc(N2CCC(c3cc(-c4ccc(Cl)cc4Cl)n[nH]3)CC2)n1	Mcl1 Noxa PPI 65.9
COc1cccc(C(=O)N2CCC(N3CC(C)OC(C)C3)CC2)c1 (centres undefined)	none
N#Cc1cnc2c(-c3ccccc3)c(-c3ccccc3)nn2c1N	none
COc1cccc(CN(C(=O)/C=C/c2ccc(Cl)cc2)C2CCS(=O)(=O)C2)c1 (centres undefined)	Mcl1 Bid PPI 84.3
OCCC1CN(C2CCN(c3ccccc3)CC2)CCN1Cc1ccc(F)c(F)c1 (centres undefined)	none
Clc1ccsc1-c1csc(-c2cccnc2)n1	none
CCC(=O)OC1(C)C(=O)C=C2C=C(c3ccsc3)OC=C2C1=O (centres undefined)	Mcl1 Noxa PPI 67.8 (no result: Mcl-1 Bim block)
CS(=O)(=O)c1cnc(-c2ccccc2)nc1-c1ccc(Cl)c(Cl)c1	14-3-3 Bad inh 73
CCCCCCn1cnc2c(c1=O)c1nc3ccccc3nc1n2/N=C/c1ccco1	Mcl1 Bid PPI 58
Cc1ccc(/C=N/OC(=O)c2c(C)noc2-c2snnc2C)cc1	Mcl1 Bid PPI 63.3 (no result: Mcl-1 Bim block)
Cc1cc(NC(=O)c2ccc(C#N)cc2)on1	none
CCc1ccccc1N(C)S(=O)(=O)c1ccc2[nH]cc(C(=O)O)c(=O)c2c1	none
CCOC(=O)Cc1csc(-n2sc3ccccc3c2=O)n1	Mcl1 Noxa PPI 68
C/C(=C\c1ccco1)CN1CCN(Cc2ccc(C)o2)C(CCO)C1 (centres undefined)	none
Cc1ccc(NC(=O)CNCCCN2CCOCC2)cc1S(=O)(=O)N1CCCCC1	Mcl1 Bid PPI 51.4 (no result: Mcl-1 Bim block)
COc1ccc(C2(NC(C)=O)CCN(C(=O)c3ccco3)CC2)cc1	Mcl-1 Bim block 40.0
CCn1c(=O)cc(OCC(=O)NCCCN2CC(C)CC(C)C2)c2ccccc21 (centres undefined)	p47phox inh 67.7
COc1ccc([N+](=O)[O-])cc1NC(=O)C(C)Sc1nc(-c2ccccc2)cs1 (centres undefined)	none
CCN1CCCc2cc(CN(CCN3CCOCC3)C(=S)Nc3cccc(OC)c3)ccc21	Mcl1 Noxa PPI 60
c1ccc(-c2cc(-c3nnc4n3N=C(c3ccc5ccccc5c3)CS4)[nH]n2)cc1	p47phox inh 45, Mcl1 Bid PPI 58
CC(C)c1ccc(OCc2ccc(C(=O)NN3CCN(C)CC3)o2)cc1	none
Cc1cccc2nc(CSc3nc4ccc([N+](=O)[O-])cc4[nH]3)c(Br)n12	Mcl1 Noxa PPI 60
CCCOc1ccc(-c2nnc(N)s2)cc1	Mcl1 Noxa PPI 62
C/C(=N/NC(=O)CNC(=O)C(c1ccccc1)c1ccccc1)c1ccco1	none (no result: Mcl-1 Bim block)

Source: PubChem
